An excerpt weighted towards active compounds, which were near 15% of everything screened.
ELG1 DNA repair – blocks ELG1-dependent DNA repair in HEK293T cells. HEK293T ELG1-luciferase reporter, luminescence, 16 h; DNA damage induced by 5-fluorouridine. Potency, µM (titrated, usually from 46.1 µM), inactives show at the highest dose activity change, negative = inhibition, hits mostly inhibitors. 2.3% of 330,000 active. AID 504467; note: nearly all actives have a fitted effect of over 55% in size
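DMSO vehicle served as the neutral condition. Each well held 2,000 cells given 5-fluorouridine plus compound; after 16 hr at 37 °C/5% CO2, ONE-Glo was added and luciferase measured 30 min later.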
RORgamma inh – ROR gamma (mouse) transcription inhibition; Potency, µM (top dose mostly 53.6 µM), for inactives: at the top dose activity change, negative = inhibition, most hits filed as inhibitors; Drosophila S2 Gal4-RORgamma UAS-luciferase reporter, 20 h; 5.4% of 310,000 active; AID 2551; P51450; note: nearly all actives have a fitted effect of over 60% in size
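Read-out: Photinus luciferase luminescence; inhibitors lower reporter signal. Insect Schneider cells with Gal4-ROR gamma fusion under metallothionein promoter, UAS reporter; 700 uM final copper sulfate induction, 20 hr, ambient temperature.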
DT40 TDP1 no CPT – qHTS for Inhibitors of human tyrosyl-DNA phosphodiesterase 1 (TDP1): qHTS in cells in absence of CPT; DT40 Tdp1-/- hTDP1 cells, no CPT, ATP luminescence, 48 h; Potency, µM (titrated, usually from 46.2 µM), for inactives: top-dose activity change, negative = growth inhibition, hits mostly inhibitors; 15% of 420,000 active; AID 686978, 2013; note: nearly all actives have a fitted effect of over 55% in size
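Chicken DT40 Tdp1-/- cells complemented with human TDP1, screened without camptothecin (DMSO vehicle only), 400 cells/well. Compounds pin-transferred, cells incubated at 37 °C for at least 48 hr. Growth read as ATP-dependent luminescence (CellTiter-Glo, 30 min at RT).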
Gal4-VP16 FLuc – inhibits Gal4-VP16 luciferase reporter, ROR gamma counter-screen. Drosophila S2 Gal4-VP16 UAS-luciferase, luminescence, 20 h. Potency, µM (highest dose often 53.6 µM), inactives show at the highest dose activity, negative = inhibition, most hits filed as inhibitors. 3.5% of 310,000 active;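 note: Gal4-VP16 expression switched on by copper sulfate through the metallothionein promoter; nearly all actives have a fitted effect of over 50% in size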
DT40 TDP1 CPT – growth inhibition of DT40 Tdp1-/-;hTDP1 cells with camptothecin (screen for TDP1 inhibitors); chicken DT40 Tdp1-/-;hTDP1 cells + 20 nM CPT, ATP luminescence, 48 h; Potency, µM (highest dose often 46.2 µM), inactives show at the top dose activity change, negative = growth inhibition, hits mostly inhibitors; 12% of 420,000 active; AID 686979; note: nearly all actives have a fitted effect of over 55% in size
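Chicken DT40 Tdp1-/- cells stably complemented with human TDP1 were seeded at 400 cells/well in medium containing 20 nM camptothecin, exposed to pin-transferred compounds, and grown at 37 °C for at least 48 hr. Viability was read as ATP luminescence.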
ALOX12 inh – inhibitors of human 12S-lipoxygenase ALOX12; purified 12hLO, xylenol orange hydroperoxide absorbance; Potency, µM (doses to about 108 µM), inactives show top-dose activity change, negative = inhibition, most hits filed as inhibitors; 1.1% of 580,000 active; AID 1671190
Target sequence (P18054 whole entry, looked up): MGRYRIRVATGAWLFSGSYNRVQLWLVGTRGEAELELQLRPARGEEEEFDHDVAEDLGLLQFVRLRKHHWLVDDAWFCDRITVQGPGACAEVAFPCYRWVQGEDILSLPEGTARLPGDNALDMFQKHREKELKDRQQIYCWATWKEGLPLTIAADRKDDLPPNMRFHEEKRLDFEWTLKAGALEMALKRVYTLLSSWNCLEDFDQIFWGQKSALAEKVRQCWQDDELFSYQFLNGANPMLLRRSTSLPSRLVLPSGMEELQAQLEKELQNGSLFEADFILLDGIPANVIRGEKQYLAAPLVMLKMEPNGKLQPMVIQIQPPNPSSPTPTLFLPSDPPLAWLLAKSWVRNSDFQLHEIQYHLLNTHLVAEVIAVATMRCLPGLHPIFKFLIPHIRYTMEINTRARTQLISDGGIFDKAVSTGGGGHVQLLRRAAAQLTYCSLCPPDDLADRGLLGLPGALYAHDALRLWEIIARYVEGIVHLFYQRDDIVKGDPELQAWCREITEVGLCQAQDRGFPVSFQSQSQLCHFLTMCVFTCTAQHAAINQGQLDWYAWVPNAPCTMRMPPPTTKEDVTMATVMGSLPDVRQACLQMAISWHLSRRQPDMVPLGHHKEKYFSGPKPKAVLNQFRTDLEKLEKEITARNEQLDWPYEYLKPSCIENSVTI
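Purified human 12hLO (150 nM final) in 25 mM Hepes, 0.01% Triton X-100, pH 7.0 was preincubated 15 min at room temperature with compound. Then 40 uM arachidonic acid was added, 30 min. Hydroperoxide was read by Fe-XO absorbance ratio 573/405 nm.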
* hit, by the source's call; ? = inconclusive; nt = not tested or not shown; [ ] = another dose, or the depositor's remark. Calls come from the whole dose curve; as a rule, active = well fitted curve in the direction sought with a large enough effect; inconclusive = small, poorly fitted or top-dose-only effect, or another doubt; inactive = no such curve, though single readings can be large; an effect the other way counts as inactive or inconclusive. % is set by controls: 0 for no effect and ±100 for the full control effect; potency is the fitted concentration of half-maximal effect.

SMILES	ELG1 DNA repair	RORgamma inh	DT40 TDP1 no CPT	Gal4-VP16 FLuc	DT40 TDP1 CPT	ALOX12 inh
Cc1nccn1CC(=O)N1CCCC(c2ccc(C(=O)O)cc2)C1 (configuration not stated)	nt	nt	nt	nt	nt	5%
CN(C)S(=O)(=O)c1ccc(Cl)c(C(=O)Nc2cccc([N+](=O)[O-])c2)c1	8.2µM*	-3%	21µM*	5%	18µM*	-1%
CN1C(=S)SC(C)(NO)C1(C)C (configuration not stated)	?	16µM*	0%	?	8%	?
Oc1ccc(C2=NN(c3ccccc3)C(c3ccc(F)cc3)C2)cc1 (configuration not stated)	-8%	-26%	?	-15%	?	?
O=c1cc(CSc2nnc(NC3CCCCC3)s2)nc2sccn12	11%	27%	-7%	-4%	21%	-11%
Cc1cccc(-n2nc(-c3c(C)nc4scc(CC(=O)N5CCCC5)n4c3=O)cc2C)c1	nt	nt	nt	nt	nt	5%
COc1ccc(/C=C/C(=O)Nc2cc(C)nn2-c2nc3ccccc3[nH]2)cc1	?	1.8µM*	18µM*	2.5µM*	?	1%
O=C(NC(=S)Nc1cc(-c2nc3ccccc3[nH]2)ccc1Cl)c1ccc2c(c1)OCO2	?	13µM*	3.7µM*	-11%	5.2µM*	?
CC(=O)Nc1ccc(S(=O)(=O)/N=C2\C(=O)c3ccccc3C([O-])=C2n2cc[n+](-c3ccccn3)c2)cc1	?	-9%	8.2µM*	3%	3.7µM*	?
O=C(CCNc1ccc(Br)cc1)c1cccc([N+](=O)[O-])c1	-5%	?	18µM*	-3%	15µM*	-3%
CC(C)(C)c1ccc(/C=C(\c2nc3ccccc3[nH]2)S(=O)(=O)c2ccccc2)cc1	nt	nt	?	nt	23µM*	nt
CCc1c(C)sc2c1CCN(C(=O)Nc1ccccc1C(=O)OC)C2c1ccc(F)cc1 (configuration not stated)	nt	nt	?	nt	?	-19%
COC(=O)COc1ccc2c(=O)c(Oc3ccc(C(=O)OC)cc3)c(C)oc2c1	nt	nt	nt	nt	nt	-12%
COc1ccc(Cl)cc1-c1n[nH]c(=S)n1C	-21%	?	-16%	2%	-8%	?
CCCc1cc(N2CCN(C(=O)c3ccco3)CC2)n2c(nc3ccccc32)c1C#N	?	4.5µM*	?	4%	?	21%
COc1cccc2cc(-c3csc(CCn4nc(C)cc4C)n3)c(=O)oc12	-10%	-6%	23µM*	11%	?	?
O=C(CC(Nc1ccc(Cl)cc1)C(=O)O)c1ccccc1 (configuration not stated)	?	5µM*	-26%	5µM*	21µM*	?
Cc1ccc(N(Cc2cccs2)C(=O)c2ccccc2Cl)cc1	nt	nt	18µM*	nt	13µM*	-1%
Cc1ccc(C)c(OCCC(=O)NNC(=O)Cn2nc(C)cc2C)c1	1%	nt	-21%	nt	-7%	8%
CC1=C(C(=O)NCc2cccc(Br)c2)C2(CCCCC2)OC1=O	nt	nt	23µM*	nt	15µM*	-15%
COC(=O)C1=C(C(=O)OC)[C@]2([C@@H]3CCCCN[C@@H](Cc4ccccc4)C(=O)N3Cc3ccccc3)C=C[C@H]1O2	nt	nt	13µM*	nt	15µM*	-23%
c1ccc(Nc2ncnc3ccc(-c4cccnc4)cc23)cc1	nt	3%	18µM*	-13%	?	-29%
O=C1OCCC1NC(=S)Nc1cccc2ccccc12 (configuration not stated)	nt	nt	nt	nt	nt	5%
CC(C)(C)c1cc(NC(=O)c2c(F)cccc2Cl)n(-c2ccccc2)n1	0%	-1%	?	8%	?	-5%
C=CCNC(=O)c1onc(CCl)c1C(=O)OC	3%	-17%	?	-13%	23µM*	-14%
SMILES	ELG1 DNA repair	RORgamma inh	DT40 TDP1 no CPT	Gal4-VP16 FLuc	DT40 TDP1 CPT	ALOX12 inh
Cc1cccc(-c2ccc3ncnc(NCc4cccnc4)c3c2)c1	0%	nt	nt	nt	nt	1%
COc1ccc2cc(/C=N/NC(=O)c3ccc(CN(c4cccc(Cl)c4Cl)S(C)(=O)=O)cc3)c(Cl)nc2c1	-16%	0%	15µM*	?	18µM*	19%
CC(C)(C)S(=O)N1Cc2cc(C(=O)N3CCOCC3)nc(-c3cccc(Br)c3)c2[C@H]1CCO (some centres not stated)	nt	nt	-23%	nt	-29%	5µM*
COc1ccc([C@H]2CC(=O)C=C(c3ccc(SC)cc3)C2)cc1OC	?	nt	15µM*	nt	9.2µM*	-15%
COc1ccc(-n2c(=O)[nH]cc(C(=O)Nc3ccc4c(c3)OCCO4)c2=O)cc1OC	2%	13%	-3%	-7%	-16%	-10%
Cc1cc2c(cc1C)NC(=O)C(C)CN2 (configuration not stated)	nt	nt	?	nt	2%	36%
FC(F)(F)c1cc(CCN2C(=S)NC[C@@H]2Cc2ccccc2)cc(C(F)(F)F)c1	3%	3.5µM*	?	2.8µM*	?	?
O=C(NNC(=S)NC(=O)c1cccnc1)c1ccccc1	2%	-12%	23µM*	?	?	?
Fc1cccc(Cc2c(C3CCCCC3)nc3ccc(Br)cn23)c1	nt	nt	?	nt	?	-18%
COc1ccc(OC)c(CNS(=O)(=O)c2ccc(-c3coc(C)n3)cc2)c1	nt	nt	21µM*	nt	?	-4%
Cn1c(SCc2cc(=O)c3cc(Cl)ccc3[nH]2)nnc1-c1ccccc1	nt	nt	21µM*	nt	13µM*	-27%
CSCC(=O)NC1CCCc2c1cnn2-c1ccc(C)c(C)c1 (configuration not stated)	15%	22%	?	-14%	-12%	0%
CCOC(=O)C1=C(C)N=C2SC=C(CC(=O)N3CCCC3)N2C1c1cccc(Cl)c1 (configuration not stated)	nt	nt	nt	nt	nt	30%
COc1ccc(-c2nnn(CC(=O)N3CCN(c4ccccc4OC)CC3)n2)cc1	23µM*	?	?	17%	?	3%
Cc1cccc(-c2nc3n(CC(=O)N4CCCCCC4)c(C)cc(=O)n3n2)c1	nt	nt	nt	nt	nt	28%
CC(OC(=O)c1c2c(nc3ccccc13)/C(=C\c1ccc3c(c1)OCO3)CCC2)C(=O)Nc1ccc(S(N)(=O)=O)cc1 (configuration not stated)	?	-6%	18µM*	-9%	?	nt
CN1CCN(c2ccc(NC(=S)NC(=O)c3cccc4ccccc34)cc2)CC1	2%	?	12µM*	?	23µM*	28µM*
Cc1ccc(C(=O)COc2ccccc2N2C(=O)c3ccccc3C2=O)cc1	?	-7%	2%	-5%	6%	-10%
COC(=O)c1ccc2c(c1)nc1n2[C@@H](CNC(C)=O)COC1	nt	nt	nt	nt	nt	53%[176 µM]

From PubChem
